Source: the supplement of paper PMC10849652
Of roughly 8,800 targets only a part is listed; those with a hit were picked by preference. About 0.5% of all pairs of compound and target were hits. Unmarked numbers belong to inactive results.

Tests used:
Assay in all cases: log2 fold change, soluble protein after heating vs DMSO (PISA); higher = thermal stabilisation; K562 lysate, 10 uM; active = over 0.2 and 3.5 SD of the protein, either way, in both replicates (recomputed)
[1] = compound: Cc1cn(-c2cc(NC(=O)c3ccc(C)c(Nc4nccc(-c5cccnc5)n4)c3)cc(C(F)(F)F)c2)cn1 [nilotinib]
Procedure, shortened: (§1)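 Following dounce homogenisation of K562 pellets in PBS pH 7.4 with 1 mM MgCl2, crude extract at 1 mg/mL protein was incubated for 30 min with 10 μM compound. Aliquots were then heated for 3 min over 48°C-58°C and pooled, NP-40 was added to 0.5% at 4°C, and soluble protein was recovered as the supernatant at 21,000xg for 90 min. Channel-sum-equalised TMTpro 16plex LC-MS/MS quantified this protein. Each value, from duplicates, is a log-two fold change in thermal stability relative to solvent controls.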

[2] = compound: Cc1nc(Nc2n[nH]c3c2CN(C(=O)N[C@H](CN(C)C)c2ccccc2)C3(C)C)c2sccc2n1
Procedure, shortened: as §1

[3] = compound: Cc1nc(Nc2ncc(C(=O)Nc3c(C)cccc3Cl)s2)cc(N2CCN(CCO)CC2)n1 [dasatinib]
Procedure, shortened: as §1

[4] = compound: Cc1ncc(-c2ccnc(Nc3ccc(S(C)(=O)=O)cc3)n2)n1C(C)C
Procedure, shortened: as §1

[5] = compound: Cn1cc(-c2ccc3c(c2)CCN3C(=O)Cc2cccc(C(F)(F)F)c2)c2c(N)ncnc21
Procedure, shortened: as §1

[6] = compound: Cn1cc(CNCC2CCN(c3ncc(C(=O)NO)cn3)CC2)c2ccccc21 [quisinostat]
Procedure, shortened: as §1

[7] = compound: Cn1cncc1[C@@](N)(c1ccc(Cl)cc1)c1ccc2c(c1)c(-c1cccc(Cl)c1)cc(=O)n2C [tipifarnib]
Procedure, shortened: as §1

[8] = compound: NC(=O)Nc1cc(-c2cccc(F)c2)sc1C(=O)N[C@H]1CCCNC1
Procedure, shortened: as §1

[9] = compound: NC(=O)c1cnc(N[C@@H]2CCCC[C@@H]2N)nc1Nc1cccc(-n2nccn2)c1
Procedure, shortened: as §1

[10] = compound: NC1(c2ccc(-c3nc4ccn5c(=O)[nH]nc5c4cc3-c3ccccc3)cc2)CCC1
Procedure, shortened: as §1

UniProt Q9BV79, sequence (Q9BV79 whole entry, looked up): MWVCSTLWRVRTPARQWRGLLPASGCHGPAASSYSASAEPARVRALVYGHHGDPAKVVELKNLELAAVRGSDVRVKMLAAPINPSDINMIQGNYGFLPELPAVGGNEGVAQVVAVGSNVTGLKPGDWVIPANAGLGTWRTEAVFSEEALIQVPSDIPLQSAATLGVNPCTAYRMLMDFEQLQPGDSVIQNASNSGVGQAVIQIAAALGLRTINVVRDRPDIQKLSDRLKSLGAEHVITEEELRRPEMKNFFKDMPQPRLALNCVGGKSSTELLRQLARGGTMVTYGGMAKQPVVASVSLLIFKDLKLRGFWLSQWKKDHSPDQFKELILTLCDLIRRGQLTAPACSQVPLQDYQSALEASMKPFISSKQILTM
UniProt Q9BPX6, sequence (Q9BPX6 whole entry, looked up): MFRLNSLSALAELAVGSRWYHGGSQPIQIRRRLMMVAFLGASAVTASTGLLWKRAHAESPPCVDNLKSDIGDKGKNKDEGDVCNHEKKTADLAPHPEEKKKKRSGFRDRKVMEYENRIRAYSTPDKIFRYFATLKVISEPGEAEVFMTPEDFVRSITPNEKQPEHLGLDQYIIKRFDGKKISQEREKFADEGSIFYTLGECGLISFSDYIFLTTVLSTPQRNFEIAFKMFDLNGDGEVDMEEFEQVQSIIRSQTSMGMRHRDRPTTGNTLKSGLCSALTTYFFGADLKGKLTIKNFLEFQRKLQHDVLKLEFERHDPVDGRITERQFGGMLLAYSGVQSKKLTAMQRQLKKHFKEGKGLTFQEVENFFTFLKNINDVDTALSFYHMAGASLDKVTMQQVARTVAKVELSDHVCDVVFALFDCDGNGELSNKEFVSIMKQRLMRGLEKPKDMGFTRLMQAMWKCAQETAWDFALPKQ
UniProt Q8NE86, sequence (Q8NE86 whole entry, looked up): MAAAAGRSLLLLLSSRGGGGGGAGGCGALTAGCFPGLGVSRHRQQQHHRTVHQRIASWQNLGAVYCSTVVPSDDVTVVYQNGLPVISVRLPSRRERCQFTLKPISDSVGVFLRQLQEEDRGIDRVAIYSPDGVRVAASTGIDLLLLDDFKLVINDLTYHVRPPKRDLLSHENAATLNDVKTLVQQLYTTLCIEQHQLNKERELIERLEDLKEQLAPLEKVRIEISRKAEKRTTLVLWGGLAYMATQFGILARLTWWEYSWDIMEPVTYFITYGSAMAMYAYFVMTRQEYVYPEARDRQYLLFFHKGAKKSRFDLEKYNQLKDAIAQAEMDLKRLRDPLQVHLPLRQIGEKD
UniProt P40692, sequence (P40692 whole entry, looked up): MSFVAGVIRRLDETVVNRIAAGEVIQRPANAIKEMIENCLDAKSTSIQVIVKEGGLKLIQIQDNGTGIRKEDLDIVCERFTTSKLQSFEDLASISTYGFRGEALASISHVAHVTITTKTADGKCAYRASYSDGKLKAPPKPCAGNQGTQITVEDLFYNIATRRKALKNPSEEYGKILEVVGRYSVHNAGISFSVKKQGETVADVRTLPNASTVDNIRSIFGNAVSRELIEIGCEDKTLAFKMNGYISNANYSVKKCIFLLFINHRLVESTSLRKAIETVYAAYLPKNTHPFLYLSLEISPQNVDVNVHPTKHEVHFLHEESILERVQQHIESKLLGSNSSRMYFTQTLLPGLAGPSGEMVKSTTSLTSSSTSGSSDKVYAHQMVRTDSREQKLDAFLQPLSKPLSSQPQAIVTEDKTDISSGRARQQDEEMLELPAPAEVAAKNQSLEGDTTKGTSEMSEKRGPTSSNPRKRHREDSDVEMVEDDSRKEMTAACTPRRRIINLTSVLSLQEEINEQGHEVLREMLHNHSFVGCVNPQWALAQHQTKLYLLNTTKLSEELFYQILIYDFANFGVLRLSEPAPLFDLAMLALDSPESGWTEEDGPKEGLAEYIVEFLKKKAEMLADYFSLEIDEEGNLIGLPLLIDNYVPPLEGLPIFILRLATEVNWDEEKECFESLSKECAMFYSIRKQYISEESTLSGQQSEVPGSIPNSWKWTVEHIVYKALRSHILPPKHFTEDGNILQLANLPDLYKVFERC
UniProt P45984, sequence (P45984 whole entry, looked up): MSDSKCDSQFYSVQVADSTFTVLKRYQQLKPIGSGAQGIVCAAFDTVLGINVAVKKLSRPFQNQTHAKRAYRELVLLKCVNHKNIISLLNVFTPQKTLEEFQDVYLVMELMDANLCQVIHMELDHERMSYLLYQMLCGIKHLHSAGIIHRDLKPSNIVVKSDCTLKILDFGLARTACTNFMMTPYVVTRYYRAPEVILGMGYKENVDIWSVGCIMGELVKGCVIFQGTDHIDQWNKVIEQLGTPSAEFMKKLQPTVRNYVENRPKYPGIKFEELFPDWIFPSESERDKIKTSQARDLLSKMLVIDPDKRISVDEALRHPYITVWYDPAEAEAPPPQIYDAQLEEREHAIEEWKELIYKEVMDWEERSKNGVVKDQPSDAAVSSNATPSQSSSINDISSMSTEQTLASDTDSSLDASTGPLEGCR
UniProt Q8N5G2, sequence (Q8N5G2 whole entry, looked up): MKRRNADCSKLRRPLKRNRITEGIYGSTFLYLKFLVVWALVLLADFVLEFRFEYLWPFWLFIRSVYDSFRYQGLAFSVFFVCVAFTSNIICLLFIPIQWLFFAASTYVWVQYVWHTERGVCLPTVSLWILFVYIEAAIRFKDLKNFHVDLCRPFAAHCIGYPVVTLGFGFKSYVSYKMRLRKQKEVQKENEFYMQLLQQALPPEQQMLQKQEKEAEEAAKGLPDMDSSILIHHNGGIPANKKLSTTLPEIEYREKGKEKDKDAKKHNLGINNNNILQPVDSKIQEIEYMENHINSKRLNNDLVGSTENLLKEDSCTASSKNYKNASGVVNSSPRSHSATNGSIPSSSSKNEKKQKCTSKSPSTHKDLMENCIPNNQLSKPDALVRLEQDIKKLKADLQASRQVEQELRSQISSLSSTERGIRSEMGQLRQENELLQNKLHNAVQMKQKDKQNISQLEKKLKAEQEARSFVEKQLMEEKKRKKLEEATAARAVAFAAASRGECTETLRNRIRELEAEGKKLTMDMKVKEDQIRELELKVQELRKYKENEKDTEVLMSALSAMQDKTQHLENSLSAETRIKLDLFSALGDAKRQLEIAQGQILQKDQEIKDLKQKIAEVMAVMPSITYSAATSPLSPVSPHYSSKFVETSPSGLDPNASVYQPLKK
UniProt Q14739, sequence (Q14739 whole entry, looked up): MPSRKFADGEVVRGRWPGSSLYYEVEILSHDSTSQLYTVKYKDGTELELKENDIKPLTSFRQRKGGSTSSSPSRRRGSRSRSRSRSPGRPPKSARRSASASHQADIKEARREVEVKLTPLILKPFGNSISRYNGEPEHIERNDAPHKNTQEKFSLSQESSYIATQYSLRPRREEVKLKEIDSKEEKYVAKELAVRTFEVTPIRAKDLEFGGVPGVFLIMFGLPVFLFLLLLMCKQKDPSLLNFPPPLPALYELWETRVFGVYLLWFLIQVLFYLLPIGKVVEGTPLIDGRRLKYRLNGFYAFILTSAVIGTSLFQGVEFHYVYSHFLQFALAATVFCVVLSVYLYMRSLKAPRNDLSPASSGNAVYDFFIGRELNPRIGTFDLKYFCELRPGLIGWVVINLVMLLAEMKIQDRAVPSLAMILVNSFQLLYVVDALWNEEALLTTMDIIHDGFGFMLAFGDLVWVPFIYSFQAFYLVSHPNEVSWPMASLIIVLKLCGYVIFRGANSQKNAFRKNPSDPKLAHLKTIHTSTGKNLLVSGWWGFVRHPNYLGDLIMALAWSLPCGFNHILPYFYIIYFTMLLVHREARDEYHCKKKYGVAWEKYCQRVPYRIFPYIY
UniProt O60337, sequence (O60337 whole entry, looked up): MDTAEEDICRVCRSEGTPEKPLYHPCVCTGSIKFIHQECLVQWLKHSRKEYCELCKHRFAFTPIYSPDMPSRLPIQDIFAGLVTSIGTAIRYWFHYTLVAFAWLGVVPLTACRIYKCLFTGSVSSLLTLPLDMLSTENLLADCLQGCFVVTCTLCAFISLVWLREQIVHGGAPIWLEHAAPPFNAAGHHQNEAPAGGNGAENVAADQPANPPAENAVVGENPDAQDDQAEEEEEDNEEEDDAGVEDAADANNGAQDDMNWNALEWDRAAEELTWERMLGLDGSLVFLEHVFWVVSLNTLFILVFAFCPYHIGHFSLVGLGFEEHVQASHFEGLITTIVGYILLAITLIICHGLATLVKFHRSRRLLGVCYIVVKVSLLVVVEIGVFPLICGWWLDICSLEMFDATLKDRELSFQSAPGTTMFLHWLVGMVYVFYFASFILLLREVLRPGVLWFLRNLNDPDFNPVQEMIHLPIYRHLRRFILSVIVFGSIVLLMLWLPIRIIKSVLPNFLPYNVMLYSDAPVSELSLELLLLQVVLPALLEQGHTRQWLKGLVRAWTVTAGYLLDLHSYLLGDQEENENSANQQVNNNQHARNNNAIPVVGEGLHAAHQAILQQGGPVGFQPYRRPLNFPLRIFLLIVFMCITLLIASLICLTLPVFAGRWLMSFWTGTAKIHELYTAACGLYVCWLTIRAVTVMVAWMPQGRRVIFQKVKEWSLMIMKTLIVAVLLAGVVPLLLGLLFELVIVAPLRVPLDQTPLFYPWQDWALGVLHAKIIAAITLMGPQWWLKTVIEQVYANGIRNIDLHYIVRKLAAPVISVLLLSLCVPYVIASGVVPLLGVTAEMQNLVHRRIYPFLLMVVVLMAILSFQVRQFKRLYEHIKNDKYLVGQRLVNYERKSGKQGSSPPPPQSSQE
UniProt P27361, sequence (P27361 whole entry, looked up): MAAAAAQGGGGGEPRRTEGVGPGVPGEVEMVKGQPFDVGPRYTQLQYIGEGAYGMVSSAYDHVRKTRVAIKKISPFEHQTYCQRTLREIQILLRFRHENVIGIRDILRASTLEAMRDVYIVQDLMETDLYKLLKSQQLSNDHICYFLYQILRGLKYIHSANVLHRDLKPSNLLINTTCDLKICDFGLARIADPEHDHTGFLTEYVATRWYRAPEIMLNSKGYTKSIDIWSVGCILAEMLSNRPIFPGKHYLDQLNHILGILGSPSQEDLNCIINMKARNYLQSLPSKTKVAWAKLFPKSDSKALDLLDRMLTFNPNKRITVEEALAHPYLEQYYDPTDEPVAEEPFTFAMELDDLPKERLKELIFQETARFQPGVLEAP

Row | Target | log2 fold change [1] | log2 fold change [2] | log2 fold change [3] | log2 fold change [4] | log2 fold change [5] | log2 fold change [6] | log2 fold change [7] | log2 fold change [8] | log2 fold change [9] | log2 fold change [10]
1 | MRPL15 (UniProt Q9P015) | 0.011 | -0.034 | 0.004 | -0.028 | -0.008 | -0.022 | 0.012 | 0.005 | 0.012 | -0.181
2 | MAP4K5 (UniProt Q9Y4K4) | -0.035 | 0 | 0.528 (active) | -0.007 | 0.105 | -0.245 | 0.082 | 0.468 (active) | -0.029 | 0.11
3 | MICU2 (UniProt Q8IYU8) | -0.052 | 0.02 | -0.026 | 0.048 | -0.015 | -0.03 | -0.043 | 0.07 | 0.105 | -0.009
4 | KPNA2 (UniProt P52292) | -0.051 | -0.002 | -0.041 | 0.018 | 0.039 | -0.01 | -0.023 | 0.026 | 0.039 | -0.05
5 | MRPL46 (UniProt Q9H2W6) | -0.036 | 0.039 | 0.016 | 0.064 | 0.03 | -0.034 | 0.05 | 0.03 | -0.023 | 0.035
6 | MAPK9 (UniProt P45984) | -0.015 | 0.025 | -0.005 | 0.174 | 0.118 | 0.004 | -0.028 | -0.005 | 0.009 | 0.012
7 | MAST4 (UniProt O15021) | -0.078 | 0.114 | 0.001 | 0.08 | 0.04 | 0.104 | 0.012 | 0.073 | 0.021 | 0.059
8 | MLH1 (UniProt P40692) | 0 | 0.014 | -0.007 | 0.03 | 0.031 | -0.043 | 0.005 | 0.061 | 0.067 | -0.046
9 | MAP4 (UniProt P27816) | -0.002 | -0.001 | 0.013 | 0.016 | -0.036 | -0.001 | 0.012 | -0.034 | -0.011 | -0.003
10 | MAPK3 (UniProt P27361) | 0.009 | 0.272 (active) | -0.026 | 0.141 | -0.019 | 0.016 | -0.013 | 0.022 | 0.094 | -0.003
11 | MAPK1 (UniProt P28482) | -0.042 | 0.205 | -0.014 | 0.091 | -0.01 | 0.07 | 0.011 | 0.01 | 0.088 | 0.003
12 | MARK2 (UniProt E9PC69) | 0.019 | 0.034 | -0.03 | 0.012 | -0.047 | 0.031 | -0.019 | -0.065 | 0.002 | -0.183
13 | METTL2A (UniProt Q96IZ6) | -0.012 | 0.022 | 0.044 | -0.014 | 0.03 | -0.042 | 0.01 | 0.057 | -0.029 | 0.005
14 | MCU (UniProt Q8NE86) | -0.044 | 0.012 | -0.065 | 0.072 | 0.006 | -0.054 | -0.096 | 0.011 | 0.025 | -0.085
15 | METTL21A (UniProt Q8WXB1) | 0.017 | 0.055 | 0.023 | 0.026 | -0.064 | -0.069 | -0.005 | -0.001 | -0.007 | 0.003
16 | MECR (UniProt Q9BV79) | -0.085 | 0.012 | -0.03 | -0.004 | 0.02 | 0.07 | -0.009 | -0.041 | 0.02 | -0.028
17 | MPZL1 (UniProt O95297) | -0.03 | 0.032 | 0.033 | -0.014 | 0.018 | 0.071 | 0.035 | -0.02 | 0.026 | 0.028
18 | MAP4 (UniProt E7EVA0) | 0.073 | 0.021 | -0.009 | 0.046 | 0.057 | -0.271 (active) | -0.031 | 0.024 | 0.016 | -0.1
19 | LYSMD3 (UniProt Q7Z3D4) | -0.096 | -0.293 | -0.083 | 0.171 | -0.068 | -0.037 | 0.352 (active) | -0.022 | 0.057 | 0.023
20 | LSS (UniProt P48449) | 0.042 | 0.001 | 0.016 | -0.025 | 0.047 | -0.022 | -0.065 | 0.003 | 0.083 | 0.092
21 | LUC7L (UniProt Q9NQ29) | -0.027 | -0.113 | -0.032 | -0.047 | 0.023 | 0.22 | 0.033 | -0.207 | -0.014 | 0.032
22 | MAPK8 isoform 3 (UniProt P45983) | 0.051 | -0.007 | 0.054 | 0.326 (active) | 0.07 | -0.139 | 0.006 | 0.093 | 0.115 | -0.062
23 | MICU1 isoform 3 (UniProt Q9BPX6) | 0.01 | -0.044 | -0.02 | -0.015 | 0.027 | 0.002 | -0.015 | -0.026 | 0.06 | -0.021
24 | MACO1 (UniProt Q8N5G2) | -0.003 | 0.017 | -0.092 | 0.066 | 0.004 | 0.042 | 0.042 | 0.033 | -0.02 | 0.054
25 | LBR (UniProt Q14739) | -0.026 | 0.015 | -0.04 | -0.004 | 0.003 | 0.065 | -0.03 | -0.048 | 0.006 | 0.08
26 | MME (UniProt P08473) | -0.09 | 0.082 | -0.513 (active) | 0.021 | 0.104 | -0.02 | -0.031 | 0.085 | 0.061 | -0.014
27 | LRCH3 (UniProt Q96II8) | -0.003 | -0.029 | -0.095 | 0.064 | 0.038 | -0.16 | -0.029 | -0.005 | 0.011 | -0.025
28 | MARCHF6 (UniProt O60337) | 0.164 | -0.024 | -0.136 | 0.04 | -0.169 | -0.085 | -0.179 | -0.025 | -0.023 | -0.008
